# Assay results from PubChem BioAssay (EPA / NIEHS).
# Several values for one entry are separate records, joined by “and”; a condition that tells them apart may be missing. Equal values may be shown once. A structure can be active in one record and inactive in another. Activity calls are given as the source filed them. The calls were made as follows: active = hit-call score of the fitted dose curve at least 0.9, where 1 is the maximum; inactive = score below 0.9.
# Assays:
# [1] = read-out: Intercellular Adhesion Molecule 1 (ICAM1), ICAM1 (gene 3383); experiment: BSK_BF4T_ICAM1: BioMAP Diversity Plus: BF4T Assay for Intercellular Adhesion Molecule 1 (ICAM1) Biomarker Activity (AID 2284260); details: primary human bronchial epithelial cells with fibroblasts
# Method in brief: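 ICAM-1 levels measured by ELISA after 24 h chemical treatment of bronchial epithelial cell/dermal fibroblast co-cultures, read against DMSO baseline. Overt cytotoxicity checked in parallel cultures by sulforhodamine B staining.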
# [2] = read-out: Interleukin-8 (IL8), CXCL8 (gene 3576); experiment: BSK_MyoF_IL8: BioMAP Diversity Plus: MyoF Assay for Interleukin-8 (IL8) Biomarker Activity (AID 2284261); details: primary human lung fibroblasts
# Method in brief: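 IL-8 levels were measured by ELISA in human lung fibroblasts harvested 24 h after compound addition. Responses were analysed as gain of signal over the DMSO baseline.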
# [3] = read-out: CD90, THY1 (gene 7070); experiment: BSK_BF4T_CD90: BioMAP Diversity Plus: BF4T Assay for CD90 Biomarker Activity (AID 2284262); details: primary human bronchial epithelial cells with fibroblasts
# Method in brief: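 CD90 levels by ELISA after 24 h treatment of human bronchial epithelial cell/dermal fibroblast cultures, analysed versus DMSO. Overt cytotoxicity checked in parallel cultures by sulforhodamine B staining.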
# [4] = read-out: Interleukin-8 (IL8), CXCL8 (gene 3576); experiment: BSK_BF4T_IL8: BioMAP Diversity Plus: BF4T Assay for Interleukin-8 (IL8) Biomarker Activity (AID 2284263); details: primary human bronchial epithelial cells with fibroblasts
# Method in brief: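 Human bronchial epithelial cells with dermal fibroblasts co-culture; IL-8 measured by ELISA 24 hours after dosing, fitted vs DMSO. Cytotoxicity tracked in parallel cultures by SRB total-protein staining.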
# [5] = read-out: Decorin, DCN (gene 1634); experiment: BSK_MyoF_Decorin: BioMAP Diversity Plus: MyoF Assay for Decorin Biomarker Activity (AID 2284265); details: primary human lung fibroblasts
# Method in brief: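 Compound is added to lung fibroblast cultures; cells incubate 24 h; decorin is then measured by ELISA; the response is analysed upward against DMSO controls.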
# [6] = read-out: KRT18 (gene 3875); experiment: BSK_BF4T_Keratin818: BioMAP Diversity Plus: BF4T Assay for Keratin 818 Biomarker Activity (AID 2284266); details: primary human bronchial epithelial cells with fibroblasts
# Method in brief: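 Keratin 8/18 levels quantified by ELISA after 24 h chemical treatment of bronchial epithelial cell/dermal fibroblast co-cultures, fitted in positive direction relative to DMSO. Parallel SRB staining tracks overt cytotoxicity.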
# [7] = BSK_MyoF_SRB: Viability Assessment in the BioMAP Diversity Plus: MyoF Assay (AID 2284267); details: primary human lung fibroblasts;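 also: total protein by SRB absorbance in parallel cultures as cytotoxicity measure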
# Method in brief: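 Lung fibroblast cultures, 24 h post-dose; fix 10% TCA, stain 0.1% SRB, read 560 nm. Signal = total protein as cytotoxicity measure; fitted relative to DMSO negative control.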
# [8] = read-out: Matrix Metallopeptidase 1 (MMP1), MMP1 (gene 4312); experiment: BSK_MyoF_MMP1: BioMAP Diversity Plus: MyoF Assay for Matrix Metallopeptidase 1 (MMP1) Biomarker Activity (AID 2284268); details: primary human lung fibroblasts
# Method in brief: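 Lung fibroblast cultures were dosed with test chemicals and, after 24 h, MMP1 levels were measured by ELISA; responses were referenced to DMSO and analysed for increases.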
# [9] = read-out: TIMP metallopeptidase inhibitor 1 (TIMP1), TIMP1 (gene 7076); experiment: BSK_MyoF_TIMP1: BioMAP Diversity Plus: MyoF Assay for TIMP metallopeptidase inhibitor 1 (TIMP1) Biomarker Activity (AID 2284269); details: primary human lung fibroblasts
# Method in brief: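 ELISA read-out of TIMP-1 from primary human lung fibroblast cultures 24 h after compound dosing; gain of signal relative to DMSO vehicle baseline defines activity.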
# [10] = read-out: Interleukin-1 alpha (IL1a), IL1A (gene 3552); experiment: BSK_BF4T_IL1a: BioMAP Diversity Plus: BF4T Assay for Interleukin-1 alpha (IL1a) Biomarker Activity (AID 2284264); details: primary human bronchial epithelial cells with fibroblasts
# Method in brief: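 ELISA read-out of IL-1α from bronchial epithelial cell/dermal fibroblast co-cultures 24 h after compound addition. Increases scored against DMSO negative control. Cytotoxicity monitored by sulforhodamine B staining of parallel cultures.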
structure (smiles),measurement,setting,value
C=C(C)C(=O)OCC(F)(F)C(F)(F)C(F)(F)C(F)F,outcome,[1],inactive
same,outcome,[2],inactive
same,outcome,[3],inactive
same,outcome,[4],inactive
same,outcome,[5],inactive
same,outcome,[6],inactive
same,outcome,[7],inactive
same,outcome,[8],inactive
same,outcome,[9],inactive
COC(F)(C(F)F)C(F)(F)F (configuration not stated),outcome,[1],inactive
same,outcome,[2],inactive
same,outcome,[3],inactive
same,outcome,[4],inactive
same,outcome,[5],inactive
same,outcome,[6],inactive
same,outcome,[7],inactive
same,outcome,[8],inactive
same,outcome,[9],inactive
C=CC(=O)OCCC(F)(F)C(F)(F)C(F)(F)C(F)(F)F,outcome,[1],inactive
same,outcome,[2],inactive
same,outcome,[3],inactive
same,outcome,[4],inactive
same,outcome,[5],inactive
same,outcome,[6],inactive
same,outcome,[7],inactive
same,outcome,[8],inactive
same,outcome,[9],inactive
C=CC(=O)OCC(F)(F)C(F)(F)C(F)(F)C(F)(F)C(F)(F)C(F)(F)C(F)(F)C(F)F,outcome,[1],inactive
same,outcome,[2],inactive
same,outcome,[3],inactive
same,outcome,[4],inactive
same,outcome,[10],inactive
same,AC50,[5],10.3 µM (active)
same,outcome,[5],inactive
same,outcome,[6],inactive
same,outcome,[7],inactive
same,AC50,[8],39.7 µM (active) and 30 µM (active)
same,outcome,[9],inactive
O=C(O)CCC(F)(F)C(F)(F)C(F)(F)C(F)(F)C(F)(F)C(F)(F)C(F)(F)F,outcome,[1],inactive
same,outcome,[2],inactive
same,outcome,[3],inactive
same,outcome,[4],inactive
same,outcome,[10],inactive
same,outcome,[5],inactive
same,outcome,[6],inactive
same,outcome,[7],inactive
same,outcome,[8],inactive
same,outcome,[9],inactive
O=C(O)C(F)(F)C(F)(F)C(F)(F)OC(F)(C(F)(F)F)C(F)(F)F,outcome,[1],inactive
same,outcome,[2],inactive
same,outcome,[3],inactive
same,outcome,[4],inactive
same,outcome,[5],inactive
same,outcome,[6],inactive
same,outcome,[7],inactive
same,outcome,[8],inactive
same,outcome,[9],inactive
Cc1ccc(S(=O)(=O)C(I)I)cc1,outcome,[2],inactive
same,AC50,[5],5.2 µM (active)
same,AC50,[7],8.6 µM (active)
same,AC50,[8],11.2 µM (active)
same,AC50,[9],5.97 µM (active)
Cc1ccc(O)c(-n2nc3ccccc3n2)c1,outcome,[2],inactive
same,outcome,[5],inactive
same,outcome,[7],inactive
same,outcome,[8],inactive
same,outcome,[9],inactive
Cc1cc(C)c(O)c(C(C)(C)C)c1,outcome,[2],inactive
same,AC50,[5],35.4 µM (active)
same,AC50,[7],35.9 µM (active)
same,outcome,[8],inactive
same,AC50,[9],31.6 µM (active)
CCN(CC)c1ccc(N=Nc2ccccc2)cc1,AC50,[2],5.41 µM (active)
same,outcome,[5],inactive
same,AC50,[7],20 µM (active)
same,AC50,[8],5.14 µM (active)
same,outcome,[9],inactive
OCC(F)(F)C(F)(F)C(F)(F)C(F)(F)C(F)(F)C(F)(F)CO,outcome,[1],inactive
same,outcome,[2],inactive
same,outcome,[3],inactive
same,outcome,[4],inactive
same,outcome,[5],inactive
same,outcome,[6],inactive
same,outcome,[7],inactive
same,outcome,[8],inactive
same,outcome,[9],inactive
O=C=NCc1cccc(CN=C=O)c1,outcome,[2],inactive
same,outcome,[5],inactive
same,outcome,[7],inactive
same,outcome,[8],inactive
same,outcome,[9],inactive
O=S(=O)(O)CCC(F)(F)C(F)(F)C(F)(F)C(F)(F)C(F)(F)C(F)(F)C(F)(F)C(F)(F)F,outcome,[1],inactive
same,outcome,[2],inactive
same,outcome,[3],inactive
same,outcome,[4],inactive
same,outcome,[5],inactive
same,outcome,[6],inactive
same,outcome,[7],inactive
same,outcome,[8],inactive
same,outcome,[9],inactive
C[C@]12CC[C@H]3C(=CCc4cc(O)ccc43)[C@@H]1CCC2=O,outcome,[2],inactive
same,outcome,[5],inactive
same,outcome,[7],inactive
same,outcome,[8],inactive
same,outcome,[9],inactive
Nc1cc([N+](=O)[O-])cc(Cl)c1O,outcome,[2],inactive
same,outcome,[5],inactive
same,outcome,[7],inactive
same,outcome,[8],inactive
same,outcome,[9],inactive
Cc1cnccn1,outcome,[2],inactive
same,outcome,[5],inactive
same,outcome,[7],inactive
same,outcome,[8],inactive
same,outcome,[9],inactive
Cc1cc(O)c(C(C)(C)C)cc1C(C)(C)C,AC50,[2],32.8 µM (active)
same,AC50,[5],5.16 µM (active)
same,AC50,[7],5.29 µM (active)
same,AC50,[8],9.48 µM (active)
same,AC50,[9],7.71 µM (active)
CN(C(=O)C(F)(F)C(F)(F)C(F)(F)F)[Si](C)(C)C,outcome,[1],inactive
same,outcome,[2],inactive
same,outcome,[3],inactive
same,outcome,[4],inactive
same,outcome,[5],inactive
same,outcome,[6],inactive
same,outcome,[7],inactive
same,outcome,[8],inactive
same,outcome,[9],inactive
CCN(CC)c1ccc2c(c1)Oc1cc(N(CC)CC)ccc1C21OC(=O)c2ccccc21,outcome,[2],inactive
same,outcome,[5],inactive
same,outcome,[7],inactive
same,outcome,[8],inactive
same,outcome,[9],inactive
CC(C)CCCC(C)CCO (configuration not stated),outcome,[2],inactive
same,outcome,[5],inactive
same,AC50,[7],34.5 µM (active)
same,AC50,[8],33.7 µM (active)
same,outcome,[9],inactive
CCN(CC)c1ccc(C=O)c(O)c1,outcome,[2],inactive
same,outcome,[5],inactive
same,outcome,[7],inactive
same,outcome,[8],inactive
same,outcome,[9],inactive
C[Si](Cl)(Cl)CCC(F)(F)C(F)(F)C(F)(F)C(F)(F)C(F)(F)C(F)(F)F,outcome,[1],inactive
same,outcome,[2],inactive
same,outcome,[3],inactive
same,outcome,[4],inactive
same,outcome,[5],inactive
same,outcome,[6],inactive
same,outcome,[7],inactive
same,outcome,[8],inactive
same,outcome,[9],inactive
O=C1c2c(O)ccc(Nc3ccc(CCO)cc3)c2C(=O)c2c([N+](=O)[O-])ccc(O)c21,AC50,[2],1.65 µM (active)
same,AC50,[5],9.73 µM (active)
same,AC50,[7],11 µM (active)
same,AC50,[8],11 µM (active)
same,outcome,[9],inactive
OCC(F)(F)C(F)(F)C(F)(F)CO,outcome,[1],inactive
same,outcome,[2],inactive
same,outcome,[3],inactive
same,outcome,[4],inactive
same,outcome,[5],inactive
same,outcome,[6],inactive
same,outcome,[7],inactive
same,outcome,[8],inactive
same,outcome,[9],inactive
O=C(O)C(F)(F)OC(F)(F)C(F)(F)OC(F)(F)C(F)(F)OC(F)(F)F,outcome,[1],inactive
same,outcome,[2],inactive
same,outcome,[3],inactive
same,outcome,[4],inactive
same,outcome,[5],inactive
same,outcome,[6],inactive
same,outcome,[7],inactive
same,outcome,[8],inactive
same,AC50,[9],6.35 µM (active)
same,outcome,[9],inactive
O=C(O)CCC(F)(F)C(F)(F)C(F)(F)F,outcome,[1],inactive
same,outcome,[2],inactive
same,outcome,[3],inactive
same,outcome,[4],inactive
same,outcome,[5],inactive
same,outcome,[6],inactive
same,outcome,[7],inactive
same,outcome,[8],inactive
same,outcome,[9],inactive
O=C(c1ccccc1)c1ccc(O)cc1O,outcome,[2],inactive
same,outcome,[5],inactive
same,outcome,[7],inactive
same,outcome,[8],inactive
same,outcome,[9],inactive
CC1=CC2C3C=CC(C3)C2C1C (configuration not stated),outcome,[2],inactive
same,outcome,[5],inactive
same,outcome,[7],inactive
same,outcome,[8],inactive
same,outcome,[9],inactive
O=C(Cl)C(F)(F)C(F)(F)C(F)(F)C(F)(F)C(F)(F)C(F)(F)C(F)(F)F,outcome,[1],inactive
same,outcome,[2],inactive
same,outcome,[3],inactive
same,outcome,[4],inactive
same,outcome,[5],inactive
same,outcome,[6],inactive
same,outcome,[7],inactive
same,outcome,[8],inactive
same,outcome,[9],inactive
Brc1nc2ccccc2s1,outcome,[2],inactive
same,outcome,[5],inactive
same,outcome,[7],inactive
same,outcome,[8],inactive
same,outcome,[9],inactive
O=C(F)C1(F)C(F)(F)C(F)(F)C(F)(F)C(F)(F)C1(F)F,outcome,[1],inactive
same,outcome,[2],inactive
same,outcome,[3],inactive
same,outcome,[4],inactive
same,outcome,[5],inactive
same,outcome,[6],inactive
same,outcome,[7],inactive
same,outcome,[8],inactive
same,outcome,[9],inactive
CCN(CC)c1ccc(C=O)cc1,outcome,[2],inactive
same,outcome,[5],inactive
same,outcome,[7],inactive
same,outcome,[8],inactive
same,outcome,[9],inactive
OCCCCC(F)(F)C(F)(F)C(F)(F)C(F)(F)F,outcome,[1],inactive
same,outcome,[2],inactive
same,outcome,[3],inactive
same,outcome,[4],inactive
same,outcome,[5],inactive
same,outcome,[6],inactive
same,outcome,[7],inactive
same,outcome,[8],inactive
same,outcome,[9],inactive
CCOC(C=C(C)CCC=C(C)C)OCC,outcome,[2],inactive
same,AC50,[5],0.016 µM (active)
same,AC50,[7],30.4 µM (active)
same,AC50,[8],31.3 µM (active)
same,AC50,[9],3.97 µM (active)
O=C=Nc1cccc2c(N=C=O)cccc12,outcome,[2],inactive
same,outcome,[5],inactive
same,outcome,[7],inactive
same,outcome,[8],inactive
same,outcome,[9],inactive
CC(C)(C)c1cc(CCC(=O)NCCCCCCNC(=O)CCc2cc(C(C)(C)C)c(O)c(C(C)(C)C)c2)cc(C(C)(C)C)c1O,outcome,[2],inactive
same,outcome,[5],inactive
same,outcome,[7],inactive
same,outcome,[8],inactive
same,outcome,[9],inactive
CO[Si](C)(CCC(F)(F)C(F)(F)C(F)(F)C(F)(F)C(F)(F)C(F)(F)F)OC,outcome,[1],inactive
same,outcome,[2],inactive
same,outcome,[3],inactive
same,outcome,[4],inactive
same,outcome,[5],inactive
same,outcome,[6],inactive
same,outcome,[7],inactive
same,outcome,[8],inactive
same,outcome,[9],inactive
O=C1C=CC(=O)N1c1ccc(Cc2ccc(N3C(=O)C=CC3=O)cc2)cc1,outcome,[2],inactive
same,outcome,[5],inactive
same,AC50,[7],3.58 µM (active)
same,AC50,[8],11.7 µM (active)
same,AC50,[9],5.94 µM (active)
